SMILES strings stand for the structures.

Test systems include CAMK1; CAMK2A; CAMK2B; CAMK2D; CAMK2G; CAMK4; CAMKK1; CAMKK2; CASK; CDC2L2; CDK2; CDK3; CDK4-cyclinD1; CDK4-cyclinD3; CDK4; CDK5; CDK7.
Conditions in all cases: concentration: 1 μM, replicates: in singlicate; n = 1
The next assay relates to T1, CDC2L1.
T1 construct: gene CDK11B

A further assay relates to T2, CDC2L5.
T2 construct: gene CDK13

Another assay deals with T3, CDK11.
T3 construct: gene CDK19
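Also: KINOMEscan kinase panel screen.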

Turning to `CCCCc1nn2ncccc2c1-c1ccnc(Nc2ccc(N3CCN(C)CC3)cc2)n1` [GW684941], the “%Inh” value amounted to 28% with CAMK1; 0% in the assay with CAMK2A; 0% in the assay on CAMK2B; 0% in the assay with CAMK2D; 0% in the assay on CAMK2G; 0% in the assay on CAMK4. In addition, the “%Inh” value with CAMKK1 is 0%; in the assay on CAMKK2, 0%; with CASK it was 16%; with CDC2L1 it was 0%; with CDC2L2, 7%; in the assay on CDC2L5 it was 0%. Besides, the “%Inh” value in the assay with CDK11 turned out to be 19%; in the assay on CDK2 it was 0%; in the assay on CDK3, 9%; in the assay on CDK4-cyclinD1, 63%; with CDK4-cyclinD3, 53%; in the assay with CDK4 it was 46%. Besides, the “%Inh” value with CDK5 came to 0%; with CDK7, 34%.
For the molecule `COc1cccc(-c2ccc3c(NC(=O)C4CC4)n[nH]c3n2)c1` [SB-710903], the “%Inh” value in the assay on CAMK1 was 0%; with CAMK2A, 100%; in the assay with CAMK2B, 100%; with CAMK2D it was 8%; in the assay with CAMK2G it was 9%; in the assay with CAMK4 it was 0%. Moreover, the “%Inh” value with CAMKK1 stood at 6%; with CAMKK2, 7%; in the assay on CASK, 23%; in the assay on CDC2L1 it was 0%; in the assay with CDC2L2 it was 1%; in the assay with CDC2L5, 0%. In addition, the “%Inh” value is 0% in the assay with CDK11; 33% in the assay on CDK2; 41% with CDK3; 61% in the assay on CDK4-cyclinD1; 15% in the assay on CDK4-cyclinD3; 52% with CDK4. Further, the “%Inh” value in the assay on CDK5 and with CDK7 was 0% throughout.
As for `COc1cc(Nc2nccc(-c3c(-c4cccc(NC(=O)c5c(F)cccc5F)c4)nn4ccccc34)n2)cc(OC)c1OC` [GSK323521], the “%Inh” value turned out to be 31% in the assay on CAMK1; 3% in the assay on CAMK2A; 0% in the assay on CAMK2B; 35% with CAMK2D; 40% with CAMK2G; 30% with CAMK4. Also, the “%Inh” value came out at 40% with CAMKK1; 38% in the assay with CAMKK2; 5% with CASK; 0% in the assay with CDC2L1; 14% in the assay on CDC2L2; 0% in the assay on CDC2L5. The “%Inh” value amounted to 96.9% in the assay with CDK11; 20% with CDK2; 21% in the assay on CDK3; 0% in the assay on CDK4-cyclinD1; 0% with CDK4-cyclinD3; 7% with CDK4. Also, the “%Inh” value in the assay on CDK5 came out at 28%; in the assay on CDK7 it was 0%.
For `Oc1cc(Nc2ccnc3cc(I)ccc23)ccc1F` [GW552771], the “%Inh” value in the assay with CAMK1 came to 19%; in the assay on CAMK2A, 0%; with CAMK2B it was 0%; with CAMK2D, 0%; in the assay on CAMK2G it was 0%; with CAMK4, 0%. In addition, the “%Inh” value worked out at 8% with CAMKK1; 0% in the assay on CAMKK2; 18% in the assay on CASK; 0% with CDC2L1; 0% with CDC2L2; 0% in the assay with CDC2L5. The “%Inh” value was 10% in the assay with CDK11; 0% in the assay on CDK2; 0% in the assay with CDK3; 11% in the assay on CDK4-cyclinD1; 0% in the assay on CDK4-cyclinD3; 0% in the assay with CDK4. Moreover, the “%Inh” value with CDK5 and in the assay on CDK7 was 0% each time.
For the molecule `Cl.c1ccc(-c2ccc3c(Nc4ccc5[nH]ncc5c4)ccnc3c2)nc1` [GW440137], the “%Inh” value with CAMK1 came to 11%; in the assay with CAMK2A, 0%; in the assay on CAMK2B, 0%; with CAMK2D it was 12%; with CAMK2G it was 16%; in the assay with CAMK4 it was 0%. For the same molecule, the “%Inh” value came out at 0% in the assay with CAMKK1; 19% in the assay on CAMKK2; 13% in the assay with CASK; 0% with CDC2L1; 16% with CDC2L2; 0% with CDC2L5. In addition, the “%Inh” value in the assay with CDK11 was found to be 3%; in the assay on CDK2, 0%; in the assay on CDK3 it was 0%; in the assay with CDK4-cyclinD1, 0%; in the assay on CDK4-cyclinD3, 29%; in the assay with CDK4, 0%. Also, the “%Inh” value with CDK5 was 0%; with CDK7, 8%.
Turning to `Nc1ncnc2c1nc(-c1ccccc1)n2-c1ccccc1` [SKF-97293], the “%Inh” value is 13% with CAMK1; 3% in the assay on CAMK2A; 1% with CAMK2B; 18% in the assay with CAMK2D; 4% with CAMK2G; 0% in the assay with CAMK4. Also, the “%Inh” value with CAMKK1 came out at 0%; in the assay on CAMKK2 it was 6%; in the assay with CASK, 17%; in the assay on CDC2L1, 0%; in the assay on CDC2L2, 5%; with CDC2L5 it was 48%. Moreover, the “%Inh” value in the assay on CDK11 was 7%; in the assay on CDK2, 12%; in the assay with CDK3 it was 13%; with CDK4-cyclinD1, 21%; in the assay on CDK4-cyclinD3, 0%; in the assay on CDK4, 21%. In addition, the results for the “%Inh” value in the assay on CDK5 and in the assay on CDK7 were 3% and 41%, respectively.
Take `Fc1ccc(-c2ncn(C3CCNCC3)c2-c2ccnc(Oc3ccc(-c4ccccc4)cc3)n2)cc1` [SB-245391]: the “%Inh” value in the assay on CAMK1 turned out to be 30%; in the assay on CAMK2A, 20%; in the assay with CAMK2B it was 0%; with CAMK2D it was 14%; with CAMK2G, 17%; in the assay with CAMK4, 0%. Further, the “%Inh” value in the assay on CAMKK1 is listed as 22%; with CAMKK2 it was 20%; in the assay with CASK, 7%; in the assay on CDC2L1 it was 11%; in the assay on CDC2L2, 9%; in the assay on CDC2L5, 43%. For the same molecule, the “%Inh” value in the assay on CDK11 is 22%; in the assay with CDK2, 19%; in the assay on CDK3 it was 26%; with CDK4-cyclinD1, 0%; with CDK4-cyclinD3, 34%; with CDK4, 15%. Besides, the “%Inh” value was 0% in the assay with CDK5 and 41% in the assay with CDK7.
For the molecule `COc1cc(Nc2ncc3c(C)nc(-c4cc5ccccc5[nH]4)n3n2)cc(OC)c1OC` [GW869516], the “%Inh” value worked out at 19% in the assay on CAMK1; 1% in the assay on CAMK2A; 8% with CAMK2B; 6% in the assay with CAMK2D; 1% with CAMK2G; 0% in the assay on CAMK4. Moreover, the “%Inh” value in the assay with CAMKK1 is recorded as 13%; in the assay on CAMKK2, 9%; in the assay on CASK, 0%; in the assay on CDC2L1 it was 5%; in the assay on CDC2L2 it was 8%; in the assay on CDC2L5 it was 0%. Also, the “%Inh” value in the assay with CDK11 worked out at 1%; with CDK2, 0%; in the assay on CDK3, 31%; in the assay with CDK4-cyclinD1, 22%; in the assay on CDK4-cyclinD3, 0%; in the assay on CDK4 it was 0%. In addition, the “%Inh” value in the assay with CDK5 and with CDK7 was 0% each time.

Values taken from article PMC5540273 (PLoS ONE, 2017).
